Reference: ChEMBL document CHEMBL1157539, “Thousands of chemical starting points for antimalarial lead identification” (Nature, 2010)

System: Plasmodium falciparum
Experiment: GSK_TCMDC: Inhibition of Plasmodium falciparum 3D7 in whole red blood cells, using parasite LDH activity as an index of growth. Test compounds present at 2uM
Assay type: functional

SMILES | Inhibition [%]
CN1CCN(c2cc(-c3ccncc3)nc(-c3cccnc3)n2)CC1 | 100
O=C(NCCCCCN1CCC(c2c[nH]c3ccccc23)C1)Nc1ccc(Cl)c(Cl)c1 (stereo not drawn) | 95
CC(C)(C)c1ccc(CN2CCC(CNC(=O)c3cc(-c4cccc(F)c4)cs3)C2)cc1.O=C(O)C(F)(F)F (stereo not drawn) | 100
CN(C)CCOc1cc(NC(=O)Nc2ccc(-c3ccncc3)c(C(F)(F)F)c2)ccc1Cl | 100
CC(CN1CCN(C)CC1)C(=O)Nc1ccc(-c2ccc(-c3nc4ccccc4[nH]3)cc2)cc1 (stereo not drawn) | 92
COc1cc(C)c(NC(=O)c2cccc3c(=O)c(C)c(-c4ccccc4)oc23)cc1OC | 86
Cc1ccc(-c2nc3cc(C(=O)NC4CCN(Cc5ccccc5)CC4)ccc3[nH]2)cc1 | 100
Cc1oc(-c2cccc(Oc3ccccc3)c2)nc1CN(Cc1cnn(C)c1)C(C)C | 89
C=CCc1cc(OC)ccc1OCCCOc1c(C)nc(N)nc1N.Cl | 92
N#Cc1ccc(S(=O)(=O)N2C(c3cccc([N+](=O)[O-])c3)C(C(=O)c3ccccc3)N(C3CCCCC3)C2c2cccc([N+](=O)[O-])c2)cc1 (stereo not drawn) | 83
CCOc1cc(C)ccc1C1CCN(CCCCNC(=O)c2ccc(-c3ccc(Cl)cn3)cc2)CC1.Cl | 94
CCCCc1cc(NCC)nc(Nc2ccc(OC)cc2)n1 | 85
O=C(Nc1cccc(-c2ccc(CN3CCCC3)cc2)c1)c1ccc(Cl)cc1.O=C(O)C(F)(F)F | 100

System: Plasmodium falciparum
Experiment: GSK_TCMDC: Inhibition of Plasmodium falciparum Dd2 in whole red blood cells, using parasite LDH activity as an index of growth. Test compounds present at 2uM
Assay type: functional

SMILES | Inhibition [%]
CCN(CC)CCN(Cc1ccc(-c2ccc(C(F)(F)F)cc2)cc1)C(=O)Cn1c(CCc2ccccc2F)nc(=O)c2ccccc21.O=C(O)C(O)C(O)C(=O)O | 54
COc1ccccc1C(C)NCC(=O)Nc1ccccc1Sc1ccccc1 (stereo not drawn) | 7
Nc1nccc2ccc(-c3ccsc3)cc12.O=C(O)C(F)(F)F | 89
Br.COc1ccccc1CCCON1C(=N)N=C(N)NC1(C)C | 92
COc1cc(CN2CCC(N3CCc4cc(NC(=O)c5cc(C)on5)ccc43)C2)ccc1F (stereo not drawn) | 96
COc1ccc(CN(C)CCCOc2ccc(NC(=O)C=Cc3ccc(C(C)(C)C)cc3)cc2)cc1OC | 87
Cc1cc(N[C@@H](Cc2ccccc2)C(=O)NCCOc2ccccc2)nc(NCCc2ccc(F)cc2)n1.O=C(O)C(F)(F)F | 86
COc1ccc(-c2cc(Nc3nc(-c4cccc(Cl)c4)nc4ccccc34)ccn2)cc1 | 17
CCN(CC)CCN(Cc1ccc(-c2ccc(C(F)(F)F)cc2)cc1)C(=O)c1c[nH]c2ccc(Br)cc12 | 74
COc1ccc(-c2cnc3[nH]cc(-c4ccc(C(=O)O)cc4)c3c2)cn1.O=C(O)C(F)(F)F | 99
CC1(C)NC(N)=NC(=N)N1OCc1cccc(Cl)c1Cl.Cl | 75
O=C(Nc1cccc(CN2CCCN(Cc3ccccc3)CC2)c1)c1ccc(-c2ccccc2)cc1.O=C(O)C(F)(F)F | 8
O=C(NCCCN1CCN(c2cccc(Cl)c2)CC1)c1ccc(-c2nc3cc(Cl)c(Cl)cc3[nH]2)c(F)c1 | 72
Cn1cnc2c(SCc3ccccc3OCc3ccccc3)ncnc21 | 34
Cc1ccc(F)cc1S(=O)(=O)NCC(C)c1ccc(NC(=O)Nc2cccc(F)c2)cc1 (stereo not drawn) | 5
CN1CCN(c2ccc(Cl)cc2NC(=O)C2COc3ccccc3O2)CC1 (stereo not drawn) | 44
N#Cc1cccc(NC(=O)Nc2cccc(-c3cccc(-c4nc5ccccc5[nH]4)c3)c2)c1 | 96
CCCc1ccccc1Nc1nc(C)cc(N(CC)CCCN2CCCCC2)n1.O=C(O)C(F)(F)F | 49
CC(=O)Nc1ncc(C(=O)Nc2ccc(-c3cccc(-c4nc5cc(C(F)(F)F)ccc5[nH]4)c3)cc2)s1 | 92
COc1ccc(OCCCON)cc1.Cl | 0
COc1ccc(C(=O)Nc2ccc(-c3ccc([N+](=O)[O-])cc3)cc2)cc1CCCN(C)C.Cl | 9
COc1ccc(-c2cc(-c3nc4cc(C(=O)N5CCOCC5)ccc4[nH]3)c(=O)n(C)c2)cc1OC.O=C(O)C(F)(F)F | 95
Cc1cccc2c(/C=C/C(=O)NC3CCC(CCN4CCc5ccc(C#N)cc5CC4)CC3)c[nH]c12.Cl (stereo not drawn) | 49
Oc1cc(Nc2ccnc3cc(I)ccc23)ccc1F | 99
Cc1cccc2nc(-c3cccc(-c4cccc(NC(=O)Nc5cccc(C#N)c5)c4)c3)[nH]c12 | 99
